# The entries come from a sample that favours hits as a whole.
# MBNL1 CUG block: MBNL1-poly(CUG) RNA binding inhibition; hit rate 0.036% among 280,000; TR-FRET MBNL1-His/biotin-(CUG)12 binding, 665/545 ratio; Q9NR56; Potency, µM (top dose mostly 57.5 µM), without a hit: at the highest dose activity change, negative = inhibition, usual class: inhibitors; active = well fitted inhibition curve with a large enough effect in the signal ratio, with a control signal flat, not every such curve was filed as active; inconclusive = small, poorly fitted or top-dose-only effect, or effect the other way, or a change in a side signal; inactive = no such curve, though single readings can be large or run the other way; the % refers to the signal ratio; note: potency is the fitted concentration of half-maximal effect; % is set by controls: 0 for no effect and ±100 for the full control effect
# Target sequence (Q9NR56 whole entry, looked up): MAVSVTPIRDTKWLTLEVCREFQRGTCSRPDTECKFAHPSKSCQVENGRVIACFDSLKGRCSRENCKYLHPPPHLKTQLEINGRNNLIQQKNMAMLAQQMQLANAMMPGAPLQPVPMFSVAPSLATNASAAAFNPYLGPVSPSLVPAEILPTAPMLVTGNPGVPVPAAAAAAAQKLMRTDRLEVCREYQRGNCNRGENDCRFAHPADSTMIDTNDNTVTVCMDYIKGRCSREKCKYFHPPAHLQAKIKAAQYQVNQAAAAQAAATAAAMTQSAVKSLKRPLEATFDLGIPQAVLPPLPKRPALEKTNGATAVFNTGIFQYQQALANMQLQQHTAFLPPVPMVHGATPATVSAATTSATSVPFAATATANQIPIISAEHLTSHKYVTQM
#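 Compound titration spanned 92 nM–58 uM against the MBNL1-His/biotin-(CUG)12 complex. After 60 min at room temperature with 5 nM streptavidin-XL665 and 0.055 ng/ul terbium anti-His, ratiometric 665/545 nm emission (Ex 340 nm) normalized to controls.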
# Rango release inh: inhibition of RanGTP-driven Rango-importin beta dissociation. Biochemical FRET Rango-importin beta, RanGTP-induced dissociation. O95149+P62826. Potency, µM (highest dose often 46.1 µM), for the others: at the highest dose activity change, negative = inhibition. hit rate 0.071% among 340,000. AID 540253; note: potency is the fitted concentration of half-maximal effect; % of control where 0% means no effect; nearly all actives have a fitted effect of over 45% in size
#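 Quantitative HTS using a FRET biosensor: 0.1 uM Rango, 0.25 uM importin beta, 0.6 uM Ran, 2 mM GTP, 0.2 uM RCC1 final, PBS with DTT, Tween-20 and BSA. Post-read taken 45 min after Ran addition.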
# Rango complex inh: prevents formation of the Rango-importin beta complex. Q14974. Rango CFP/YFP FRET sensor + importin beta, 45 min. Potency, µM (titrated, usually from 92.2 µM), for the others: top-dose inhibition of complex formation. hit rate 0.031% among 340,000. AID 540263;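 note: potency is the fitted concentration of half-maximal effect; 0% = DMSO wells and 100% = buffer wells lacking importin beta; nearly all actives have a fitted effect of over 15% in size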
#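 FRET biosensor (snurportin 1 IBB flanked by EYFP and cerulean), 50 nM, with compound 5 min, then 0.125 microM importin beta in PBS, 1 mM DTT, 0.02% Tween-20, 0.1% BSA. CFP/YFP ratio read after 45 min at room temperature; pre-read flags interference.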
# CBFb-RUNX1 inh: blocks binding between human CBF-beta and RUNX1; Q01196+Q13951; AlphaScreen CBFb-His/RUNX1-biotin binding, biochemical; Potency, µM (top dose mostly 59.8 µM), inactives show at the highest dose activity, negative = inhibition, actives largely listed as inhibitors; 230,000 tested, under 10 active; active = well fitted curve in the direction sought with a large enough effect; inconclusive = small, poorly fitted or top-dose-only effect, or effect the other way, or another doubt; inactive = no such curve, though single readings can be large or run the other way; note: % of control where 0% means no effect
#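 Room-temperature protein-protein interaction test with 30 nM each of His-tagged CBF-beta and biotinylated RUNX1, 15 min with compound, then 90 min with nickel plus streptavidin beads. Signal read in AlphaScreen mode.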
# ClpP mod: qHTS Assay for Activators of ClpP | ATP-dependent Clp protease proteolytic subunit (Bacillus subtilis (strain 168)), P80244 | purified B. subtilis ClpP, FRET peptide cleavage, 20 min | Potency, µM (titrated, usually from 57.5 µM), without a hit: top-dose activity change, negative = active | hit rate 1.9% among 340,000; active = well fitted falling curve with a large enough effect; inconclusive = small, poorly fitted or top-dose-only effect; inactive = no such curve, though single readings can be large or run the other way; note: potency is the fitted concentration of half-maximal effect; the source files actives as falling curves though it sought activators and does not explain the sign; nearly all actives have a fitted effect of over 65% in size
# Target sequence (P80244 whole entry, looked up): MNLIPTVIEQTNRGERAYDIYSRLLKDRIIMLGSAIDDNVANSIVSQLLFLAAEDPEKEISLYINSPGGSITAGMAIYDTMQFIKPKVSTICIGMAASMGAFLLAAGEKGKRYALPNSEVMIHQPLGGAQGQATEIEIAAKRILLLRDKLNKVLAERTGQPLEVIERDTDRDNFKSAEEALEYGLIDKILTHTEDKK
#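 Purified B. subtilis ClpP, 10 microg/mL final in Tris/HCl pH8 with KCl, BSA, glycerol and Tween-20, cleaved an Abz/nitrotyrosine-quenched decapeptide. Fluorescence (ex 320, em 430) was read at 0 and 20 min at room temperature. Delta was normalized to 5.8 microM ADEP and DMSO/no-enzyme controls.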
# An asterisk follows results filed as active; ? = inconclusive; / = no result shown; ! = a repeat was not active; [ ] = dose if it differs, or a comment. Unless noted, calls come from the whole dose curve.
SMILES,MBNL1 CUG block,Rango release inh,Rango complex inh,CBFb-RUNX1 inh,ClpP mod
CCCn1nc(C(=O)Nc2ccc(S(=O)(=O)Nc3nccs3)cc2)c2ccccc2c1=O,5.2%,?,-10.7%,-6.5%,25.1µM*
COCn1c(-c2ccc(OC)c(OC)c2)nc2ccccc21,-1.6%,0.4%,0.3%,4.2%,28.2µM*
N#Cc1c(NCCO)nc(NCc2ccccc2)c2c1CCN(Cc1ccccc1)C2,14.1%,?,?,-12.6%,10µM*
COc1ccc2oc(C(=O)OCC(=O)N3CCCCC3C)c(C)c2c1 (stereo unspecified),/,-7.2%,1.5%,/,8.91µM*
O=C(CN1CCc2ccccc2C1)Nc1ccccc1C(F)(F)F,1.1%,8.3%,5.8%,/,31.6µM*
Cc1nc2scc(C)n2c(=O)c1S(=O)(=O)NCCc1ccc(Cl)cc1,122.2%,0.5%,0.6%,/,/
Cc1nn(-c2ccccn2)c2c1C(c1ccsc1)C1=C(CCCC1=O)N2 (stereo unspecified),-8.0%,13.3%,5.2%,-0.8%,25.1µM*
CC(C)Sc1n[nH]c2nc3c(c(=O)n12)C1(CCCC1)Cc1ccccc1-3,4.2%,/,/,1.2%,/
CC(C)NC(=O)N1[C@H](c2cccs2)[C@@H](C)C(=O)[C@@H](C)[C@@H]1c1cccs1,/,/,/,/,-1.3%
O=C(O)c1cnn(-c2nc(-c3cccc(F)c3)cs2)c1C(F)(F)F,11.3%,18.6%,-1.2%,-5.8%,/
CCOc1ccc(CCNC(=O)Cn2c(-c3cccs3)cc3ccccc32)cc1OCC,/,/,/,/,8.91µM*
CCOc1ccc(-c2nc(-c3ccc(OC)cc3)no2)cc1OCC,8.2%,1.1%,0.5%,12.4%,31.6µM*
Cc1cccc(C=Nc2ccc3c4c(cccc24)CC3)c1O,-0.3%,2.7%,0.0%,2.5%,15.8µM*
Cc1ccc(C(=O)CSc2nnc3ccc4ccccc4n23)cc1,/,/,/,/,-12.8%
CCc1ccccc1Nc1cc(C(=O)NCCCN(C)C2CCCCC2)c2ccccc2n1,/,/,/,/,-2.3%
CC(C)Cn1c(N)c(S(=O)(=O)c2cccs2)c2nc3ccccc3nc21,9.5%,-29.9%,?,4.7%,?
CC1=C(C#N)C(c2cn(-c3ccccc3)nc2-c2cccs2)C(C#N)=C(C)N1,2.2%,-13.2%,?,6.4%,35.5µM*
COC(=O)c1[nH]c2ccc(C)cc2c1NC(=O)CN1CCN(c2ccc(F)cc2)CC1,-4.5%,10.9%,3.1%,-10.3%,-3.8%
C=CC[C@@H]1C=C[C@H](O/N=C(\C)CCN2CCCCc3nc(C)c(C)cc32)[C@H](CO)O1,/,/,/,4.1%[13.1 µM],/
O=C1CCC[C@@H]2[C@@H](Cc3ccccc3)[C@@H](Nc3ccccc3)C[C@@H]3CCN1[C@@H]32,/,/,/,/,1.7%
O=C(NCc1ccccc1Cl)C1CCCN(c2ncnc3onc(-c4ccc(F)cc4)c23)C1 (stereo unspecified),/,/,/,/,-16.7%
Cc1cccc2cc(C#N)c(NCCNC(=O)NC3CCCCC3)nc12,20.0%,?,?,8.9%,?
CN1CCN(c2ncnc3c2[nH]c2ccc(F)cc23)CC1,-0.6%,10.0%,-1.3%,11.7%,28.2µM*
CC(C)CN(C(=O)COC(=O)c1cccnc1Cl)c1c(N)n(Cc2ccccc2)c(=O)[nH]c1=O,/,-15.5%,-0.3%,/,28.2µM*
CC(CNC(=O)Cn1c(-c2cccs2)cc2cc(Cl)ccc21)c1ccccc1 (stereo unspecified),/,/,/,/,25.1µM*
SMILES,MBNL1 CUG block,Rango release inh,Rango complex inh,CBFb-RUNX1 inh,ClpP mod
CN(C)c1ccc(C=Nc2ccccc2C(N)=O)cc1,-7.4%,1.2%,?,6.7%,25.1µM*
COc1cc2c(cc1OC)-c1cc(N3CCCc4ccccc43)nc(=O)n1CC2,17.0%,0.7%,-5.4%,5.8%,-3.8%
O=C(Nc1ccc2c(c1)N(S(=O)(=O)c1cccs1)CCC2)c1c(F)cccc1F,/,?,-0.4%,/,11.2µM*
COc1ccc(Nc2cc3n(c(=O)n2)CCc2cc(OC)c(OC)cc2-3)cc1,?,?,?,/,-0.5%
O=C(CSc1nc2c([nH]c3ccccc32)c(=O)n1-c1ccc(F)cc1)NCC1CCCO1 (stereo unspecified),/,/,/,/,22.4µM*
CCN(CC)c1ccc(NC(=O)CN2CCN(S(=O)(=O)c3cc(Cl)ccc3OC)CC2)cc1,-1.1%,-0.2%,-0.9%,?,0.1%
COc1ccc(N2CC(C(=O)Nc3ccccc3-c3nc(-c4ccc(C)cc4)no3)CC2=O)cc1 (stereo unspecified),/,/,/,/,-5.2%
CSc1nnc2n(C)c3c(c(=O)n12)C1(CCCC1)Cc1ccccc1-3,-0.4%,14.8%,-2.6%,2.1%,28.2µM*
CC(C)c1cccc(NC(=O)COC(=O)c2ccccc2OCc2cccc(Br)c2)c1,/,/,/,/,-13.3%
O=C(CSc1ccc(C(F)(F)F)cc1[N+](=O)[O-])Nc1ccc2ccccc2c1,-7.7%,-2.3%,-0.1%,-2.4%,28.2µM*
CCOc1ccc(CNC(=O)CN2C(=O)C3CCCCN3c3ccc(C(=O)N4CCCC4)cc32)cc1 (stereo unspecified),/,/,/,/,0.2%
CCS(=O)(=O)c1ccc2oc(Nc3ccc(C(C)C)cc3)nc2c1,?,4.0%,-0.7%,-1.5%,31.6µM*
Cc1cc(C)n2nc(C(=O)NCc3ccccc3)cc2n1,-5.1%,-0.2%,-4.6%,-0.4%,25.1µM*
Cc1ccc2[nH]c(=O)c(CN(CCc3ccccc3)Cc3nnnn3CC3CCCO3)cc2c1 (stereo unspecified),19.2%,?,0.0%,-1.8%,-3.8%
O=C(NCc1ccccc1F)C(=O)NCC(c1ccco1)S(=O)(=O)c1ccccc1 (stereo unspecified),/,/,/,/,0.3%
Cc1cc(C)n2ncc(C(=O)NCCc3ccccc3)c2n1,-0.1%,-4.6%,-1.3%,-1.4%,28.2µM*
COc1ccc(CNC(=O)c2cc3cccc4c3n2CC(C)S4)cc1OC (stereo unspecified),/,/,/,/,31.6µM*
COC(=O)c1[nH]c2ccc(C)cc2c1NC(=O)CN1CCN(c2ccccc2)CC1,6.6%,-5.1%,0.1%,-4.9%,22.4µM*
Cc1nnc(N2CCN(C(=O)Nc3cccc(C(F)(F)F)c3)CC2)c2nn(-c3ccccc3)c(C)c12,/,/,/,/,-10.9%
Cc1cc(=O)oc2cc(OCC(=O)N3CCOCC3)ccc12,21.6%,-0.3%,0.3%,-9.2%,15.8µM*
Cc1ccc(NC(=O)Cn2c(-c3ccc4c(c3)OCO4)cn(-c3ccccc3)c2=O)cc1C,/,/,/,/,28.2µM*
Cc1ccc(NC(=O)COc2coc(CN3CCN(Cc4ccccc4)CC3)cc2=O)cc1,/,4.0%,1.6%,/,28.2µM*
CCOC(=O)C1Cn2c(nc3c(c2=O)C2(CCCC2)Cc2ccccc2-3)S1 (stereo unspecified),2.6%,30.7%,?,12.4%,28.2µM*
Cc1ccc(C=Nc2ccccc2C(N)=O)o1,0.3%,1.6%,-3.1%,-0.6%,-12.8%
CCOc1ccc(NC(=O)COc2ccc(C(=O)NCc3cccc(OC)c3)cc2OC)cc1,/,4.8%,8.1%,/,2.2%
